Source: PubChem BioAssay (National Center for Advancing Translational Sciences (NCATS))
In the library only some 0.69% were active in any assay of this set; here they are far more common.
IL-2 act – activators of IL-2; IL-2 activation reporter assay, cell-based qHTS; stimulated with anti-CD3/CD4/CD28 beads; in transgenic mouse T cells; activation, % (series mostly up to about 46 µM); 360,000 tested, 0.065% active; AID 652025; in the data active means activation above about 50%; further: 0% is about no effect
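Unstimulated transgenic mouse T cells preincubated 60 min with compound, then stimulated with anti-CD3/anti-CD4-coated beads plus anti-CD28 for 18 h at 37 degrees C. IL-2 response read as EGFP and DsRed fluorescence by plate cytometry.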
Integrin act MD – activates integrin-mediated alleviation for muscular dystrophy; alpha7betagal myoblasts, beta-gal FDG fluorescence, 48 h; AID 624291; Potency, µM (titrated, usually from 38.3 µM), for the others: at the top dose activation, most hits filed as activators; 350,000 tested, 0.064% active;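 further: potency means the concentration at half of the fitted maximal effect; 100% = response of the positive control SU9516; nearly all actives have a fitted effect of over 60% in size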
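alpha7betagal+/- myoblasts (passage 13, 250/well) treated 48 h at 37C with compounds at 1:260 dilution of DMSO stock. Lysed, then beta-galactosidase activity read as FDG fluorescence (ex 480/em 540) after 30 min, with pre-read for autofluorescence.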
PKM2 activator – increases activity of human pyruvate kinase M2; purified PKM2, Kinase-Glo ATP luminescence, activation; response scale: 0% is enzyme alone, no compound; 260,000 tested, 0.34% active; Potency, µM (top dose mostly 57.5 µM), without a hit: at the top dose activation, hits mostly activators; further: potency means the concentration at half of the fitted maximal effect; on the % scale 0 is the no-effect control and ±100 the full control effect; nearly all actives have a fitted effect of over 55% in size
Target sequence (P14618 whole entry, looked up): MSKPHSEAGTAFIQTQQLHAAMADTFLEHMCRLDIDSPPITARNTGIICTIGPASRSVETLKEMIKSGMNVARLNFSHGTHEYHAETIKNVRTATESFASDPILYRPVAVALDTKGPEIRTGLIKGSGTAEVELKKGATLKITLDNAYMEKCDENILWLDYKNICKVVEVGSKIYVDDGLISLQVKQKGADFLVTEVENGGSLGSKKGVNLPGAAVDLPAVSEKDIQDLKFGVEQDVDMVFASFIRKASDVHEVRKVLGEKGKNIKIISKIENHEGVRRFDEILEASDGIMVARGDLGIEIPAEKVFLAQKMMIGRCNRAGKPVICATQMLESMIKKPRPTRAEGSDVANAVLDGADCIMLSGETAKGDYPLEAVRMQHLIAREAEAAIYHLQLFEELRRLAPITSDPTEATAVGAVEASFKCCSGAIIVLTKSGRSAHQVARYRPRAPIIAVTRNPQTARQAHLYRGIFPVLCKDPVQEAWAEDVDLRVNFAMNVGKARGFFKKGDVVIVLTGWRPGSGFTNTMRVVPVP
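Kinase-Glo luminescence reports ATP generated from ADP (0.1 mM) and PEP (0.5 mM) by purified hPK-M2 after 1 h at room temperature, pH 7.2 imidazole buffer; intermediate enzyme activity allows detecting inhibitors and activators.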
TCR act – activators of T cell receptors; primary human leukocytes, anti-CD3, IL-2 HTRF, 48 h; Potency, µM (top dose mostly 9.22 µM), for the others: at the top dose activation of IL-2 secretion, usual class: activators; 330,000 tested, under 10 active; AID 504894; further: % of control where 0% means no effect
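Primary human leukocytes incubated 48 hr with anti-CD3 beads plus compound, without co-stimulation. Secreted IL-2 measured by HTRF (europium cryptate/d2 anti-IL-2 pair, 320 nm excitation, 665 nm emission).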
AT treatment – potential ataxia-telangiectasia treatment | F2112 A-T fibroblasts, KAP-1 phosphorylation AlphaLISA; neocarzinostatin DNA damage 30 min before lysis | Potency, µM (titrated, usually from 57.5 µM), inactives show at the top dose activation, actives largely listed as activators | 320,000 tested, 0.19% active | AID 485349; further: potency means the concentration at half of the fitted maximal effect; % of control where 0% means no effect; nearly all actives have a fitted effect of over 45% in size
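ATM-like activity read as KAP-1 phosphorylation via AlphaLISA donor/acceptor antibody pairs after lysis and 6 hr at 25C. Cells were ATM-null patient fibroblasts (F2112, hTERT), dosed 60 min, then exposed to the DSB inducer NCS for 30 min.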
Tb PFK block – T. brucei PFK enzyme inhibition | T. brucei PFK, ADP-Glo luminescence | Potency, µM (titrated, usually from 57.5 µM), inactives show at the top dose activity, negative = inhibition, usual class: inhibitors | 330,000 tested, 0.17% active | AID 485367;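 further: potency means the concentration at half of the fitted maximal effect; 0% = uninhibited 1x PFK enzyme wells and -100% = no-enzyme wells; nearly all actives have a fitted effect of over 60% in size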
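In TEA buffer at pH 8.0 with 5 mM MgCl2, enzyme (1.25 nM) converted F6P (0.5 mM) and ATP (0.1 mM) for 45 min at room temperature. ADP product was read by luciferase luminescence.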
* hit, by the source's call; ? = inconclusive; / = not tested or not shown; [ ] = remark or other dose. Unless noted, the call rests on the fitted dose curve; in most records, active means well fitted curve in the direction sought with a large enough effect; inconclusive means small, poorly fitted or top-dose-only effect, or another doubt; inactive means no such curve, though single readings can be large; an effect the other way counts as inactive or inconclusive.

SMILES	IL-2 act	Integrin act MD	PKM2 activator	TCR act	AT treatment	Tb PFK block
CCn1c(SCc2nc3ccccc3c(=O)[nH]2)nc2ccccc2c1=O	0	15%	-3%	-2%	0%	1%
COc1cc(CO)ccc1Oc1nc2ccccc2n2cnnc12	1	-19%	-1%	2%	4%	-2%
COc1cccc(NS(=O)(=O)c2cc3c(cc2C)NC(=O)CO3)c1	-3	5%	1.8µM*	-4%	9%	3%
COc1ccc(S(=O)(=O)N2CCCN(S(=O)(=O)c3ccc(OC)cc3C)CC2)c(C)c1	-2	-32%	8.9µM*	3%	-3%	?
COC(=O)N1C2CC3(C)CC(=O)CC1(C)C3c1ccccc12 (configuration not stated)	/	/	-10%[11.5 µM]	/	/	/
CCCn1c(-c2ccc(F)cc2)nc2c(NCCCN(CCO)CCO)nc(C)nc21	/	/	0%	/	/	/
Cc1ccc(NC(=O)COc2ccc3c(c2)OCO3)c(C)c1	-3	6%	/	0%	5%	-3%
CCCCN1C(=O)/C(=C2/Sc3ccc(OC)cc3N2CC)SC1=S	118*	?	-2%	/	1%	-1%
Cc1ccc2cc(CN(Cc3ccco3)C(=O)NCc3ccccc3)c(=O)[nH]c2c1C	-1	-13%	-3%	4%	0%	-1%
CC[C@H]1C2=C3C(CC[C@H]4C(OC)OC[C@](C)([C@@H]34)N(C(=O)OC(C)(C)C)C2)C(CO)C1CO (some centres not stated)	/	/	0%	/	/	/
Cc1c2cnn(CC(=O)Nc3c(F)c(F)cc(F)c3F)c(=O)c2c(C)n1Cc1ccccc1F	-2	0%	2%	-2%	-2%	21%
COc1ccccc1NS(=O)(=O)c1cc2c(cc1C)NC(=O)CO2	-2	-14%	7.1µM*	-22%	3%	1%
O=C(NCc1ccccn1)C1CCC(=O)N1C1CCCC1 (configuration not stated)	-1	11%	/	2%	/	/
NC(c1csc(NC(=O)Nc2ccc(OC(F)(F)F)cc2)n1)C1CCCCC1 (configuration not stated)	-1	/	/	/	/	/
CCN1CCc2c(sc(NC(=O)Nc3ccc(Cl)c(Cl)c3)c2C(N)=O)C1	25	-101%	5%	-1%[46.1 µM]	25µM*	-19%
Cc1nc(N2CCOCC2)c2nc(-c3ccccc3)n(CCN(C)C)c2n1	/	/	-3%	/	/	/
COc1cc(/C=c2\sc3nc(=O)c(-c4ccccc4)nn3c2=O)ccc1OCCC(C)C	100*	-13%	1%	1%[46.1 µM]	-1%	6%
CCCN(CCC)c1ccc(/C=C/c2ccc3cc(OCC)ccc3n2)cc1	-4	9%	3%	-2%	28µM*	3%
O=S(=O)(Nc1ccc(-c2nc3cccnc3s2)cc1)c1cc(F)ccc1F	0	-10%	-4%	-2%	13µM*	24%
CCc1ccc(CNc2ccc(O)cc2)cc1	-2	-59%	17%	3%	10%	-18%
COc1ccc(S(=O)(=O)N2CCN(C(=O)NCc3ccc(C)cc3)CC2)cc1	-2	2%	7.1µM*	-1%	1%	-5%
CCSc1ccccc1C(=O)Nc1cc(OC)c(OC)c(OC)c1	-2	23%	28µM*	1%	3%	0%
Cc1ccc(OCCCCN2CCc3ccccc3C2)c(C)c1	-2	-12%	-2%	8%	35µM*	7%
Clc1ccccc1Cn1nnc2c(N3CCCC3)ncnc21	-1	0%	16µM*	1%	-5%	2%
O=C(Nc1ccccc1)c1ccccc1NC(=O)C1CCCCC1	-3	-37%	1%	-4%	3%	2%
O=C(Cn1nc(-c2ccccc2)c2ccccc2c1=O)NCCO	-1	-14%	/	-7%	13%	-8%
COC(=O)c1ccc(C(NC(=O)OCc2ccccc2)/C(I)=C/[C@@H](C)C(=O)NCc2ccc(C)o2)cc1 (some centres not stated)	/	/	14µM*	/	/	/
